Assay outcomes from PubChem.
IDH1 R132H inh = blocks human mutant IDH1 R132H enzyme; IDH1-R132H enzyme, NADPH consumption, diaphorase/resazurin fluorescence; 390,000 compounds, 0.093% hits; Potency, µM (highest dose often 76.6 µM), most hits filed as inhibitors; AID 602179; further: nearly all actives have a fitted effect of over 65% in size
Target sequence (O75874 whole entry R132H, stated change not applied): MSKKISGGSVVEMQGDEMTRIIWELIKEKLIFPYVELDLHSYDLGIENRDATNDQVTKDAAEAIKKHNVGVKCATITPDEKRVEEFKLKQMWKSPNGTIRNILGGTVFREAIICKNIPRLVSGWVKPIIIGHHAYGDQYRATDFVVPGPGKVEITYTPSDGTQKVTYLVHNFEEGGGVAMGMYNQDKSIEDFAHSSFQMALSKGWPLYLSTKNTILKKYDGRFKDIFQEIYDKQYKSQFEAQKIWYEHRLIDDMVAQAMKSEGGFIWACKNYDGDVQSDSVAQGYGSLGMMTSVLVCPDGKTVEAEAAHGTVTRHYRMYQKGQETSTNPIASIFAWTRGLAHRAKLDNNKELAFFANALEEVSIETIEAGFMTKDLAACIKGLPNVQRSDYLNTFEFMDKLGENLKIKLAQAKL
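IDH1-R132H (0.5 ug/mL dispensed) in pH 7.5 Tris buffer was preincubated 30 min with compound, then given a substrate mix of 0.016 mM NADPH and 2 mM alpha-KG for 80 min at room temperature; remaining NADPH was read by diaphorase/resazurin fluorescence.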
Abeta rescue = restores growth of yeast expressing A-beta42 peptide; yeast expressing A-beta42, growth rescue, OD600, 48 h; response scale: 0% DMSO, 100% iron-clioquinol control; Potency, µM (highest dose often 46.1 µM), most hits filed as activators; 410,000 compounds, 0.063% hits; AID 1347071; further: nearly all actives have a fitted effect of over 55% in size
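Yeast A-beta toxicity model in growth medium with pinned compounds, 48 h at 30 C; growth read as absorbance at 600 nm. Normalized to FeCl3/clioquinol equimolar mix (positive) and DMSO (negative).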
aSyn yeast inh = inhibitors of alpha-synuclein toxicity in yeast. Yeast expressing alpha-synuclein, growth rescue, BacTiter-Glo, 24 h. Potency, µM (series often up to 46.1 µM), actives largely listed as activators. 370,000 compounds, 0.14% hits; further: nearly all actives have a fitted effect of over 65% in size
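Readout is rescue of growth in alpha-synuclein-expressing yeast, so inhibitors of toxicity appear as activators. Growth after 24 hr at 30 deg C in galactose medium is quantified by luminescence.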
TDP43 rescue = inhibitors of TDP-43 toxicity in yeast. TDP-43 expressing yeast growth rescue, BacTiter-Glo, 24 h. Potency, µM (series often up to 46.1 µM), usual class: activators. 410,000 compounds, 1.8% hits. AID 652104; further: nearly all actives have a fitted effect of over 50% in size
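Readout is BacTiter-Glo luminescence of cell growth, so inhibitors register as activators. TDP-43-expressing yeast at OD600=0.02 in galactose medium, after raffinose pregrowth to mid-log, were incubated with compound for 24 hr at 30 deg C.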
LDHA block = LDHA (human) enzyme inhibition; P00338; purified LDHA, NADH/diaphorase-resazurin fluorescence; active compounds read low; activity change, % (values are at about 110 or 230 µM); 480,000 compounds, 0.15% hits; AID 1347041; in the data active means activity change below about -30%; inconclusive means mostly about -25% to -30%
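Human LDH5 (2 nM) was incubated with 0.06 mM NADH and 0.2 mM pyruvate for 5 min at room temperature in Tris pH 7.4. Remaining NADH was coupled through diaphorase/resazurin, and resorufin fluorescence was read at 0 and 20 min.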
FUS suppressor = suppressors of FUS proteinopathy in yeast. S. cerevisiae FUS-expressing, growth rescue, OD600, 24 h. Potency, µM (series often up to 76.6 µM), actives largely listed as activators. 390,000 compounds, 0.24% hits. AID 1347120; further: nearly all actives have a fitted effect of over 55% in size
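Absorbance at 600 nm, taken 24hr after compound addition, measured rescue of FUS-yeast growth at 30C. Induction used 2% galactose with seeding at OD 0.005. Controls: CP55940 from 92uM final, DMSO only.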
Hits are given with their value; n = inactive; u = inconclusive; x = no result given; [ ] = remark or other dose. Sampled rows, rich in hits. Any-hit rate of the full collection: about 2%. Unless noted, the call rests on the fitted dose curve; in most records, active means well fitted curve in the direction sought with a large enough effect; inconclusive means small, poorly fitted or top-dose-only effect, or another doubt; inactive means no such curve, though single readings can be large; an effect the other way counts as inactive or inconclusive.

SMILES	IDH1 R132H inh	Abeta rescue	aSyn yeast inh	TDP43 rescue	LDHA block	FUS suppressor
CC(C)CC(COCc1ccc(Cl)cc1)N1CCN(C(=O)c2ccc(Cl)cc2Cl)CCC1=O (configuration not stated)	n	n	u	25µM	n	u
O=C(NNC(=S)Nc1ccc(Cl)cc1Cl)c1ccc(Cl)c(Cl)c1	x	x	x	x	n	x
Cc1cccc(NC(=S)NCCc2ccccc2)c1C	n	n	n	18µM	n	n
O=C(CSc1c2c(nc3ccc(Cl)cc13)CCCC2)N1CCCCC1	n	n	x	16µM	n	n
Cc1cccc(CN2CCN(Cc3ccco3)CC2)c1	n	n	n	n	-31.7	n
O=C(c1ccoc1)N1CCN(c2cc(-c3ccccc3)nc3cc(-c4ccccc4)nn23)CC1	n	n	n	18µM	n	n
Cc1sc(NC(=O)c2cccc(C#N)c2)c(C#N)c1C	x	x	x	x	n	x
COC(=O)c1cccc2c1-c1ccccc1/C2=N\O	x	x	x	x	n	x
COc1cccc(Oc2coc3cc(OC(=O)c4ccc([N+](=O)[O-])cc4)ccc3c2=O)c1	x	x	x	x	n	x
COc1ccc(CCNc2ncnc3c2cnn3-c2cc(Cl)ccc2C)cc1	n	n	x	20µM	n	n
COc1ccc(-c2nc(CNS(=O)(=O)c3cccc(F)c3)cs2)cc1	x	n	x	13µM	n	n
CCCn1c(=O)[nH]c(=O)c2c1nc(-c1ccc(Cl)cc1)n2CCOC	x	x	x	x	n	x
Cn1c(CC(=O)Nc2ccccc2)nnc1SCC(=O)c1ccc(C#N)cc1	x	x	x	x	n	x
Cc1cc(C)nc(NS(=O)(=O)c2ccc(NC(=O)COc3ccc(C(C)(C)C)cc3)cc2)n1	n	n	x	n	n	28µM
Cc1ccc(CNc2ncnc3c2nc2n3CCCC2)cc1	n	n	x	n	n	n
Fc1cccc(Cc2c(-c3cccc(Br)c3)nc3ccc(Cl)cn23)c1	x	n	n	25µM	n	n
NC(=O)C(Sc1ncc(C(F)(F)F)cc1Cl)c1ccc(F)cc1 (configuration not stated)	x	x	x	x	n	x
O=C(CSc1nc(-c2ccco2)nc2ccccc12)N1CCCCCCC1	x	x	x	x	n	x
O=C(c1ccccc1F)N1CCN(S(=O)(=O)c2ccc3ccccc3c2)CC1	n	n	n	35µM	n	n
O=C(COc1ccc(Cl)cc1)N1CCC(c2nc3ccccc3o2)CC1	x	x	x	x	n	x
COc1ccc2nc(N(Cc3cccnc3)C(=O)COc3ccccc3)sc2c1	n	n	x	15.8µM	n	n
CC(C)(C)Cc1c(-c2ccco2)nc2ccc(Cl)cn12	x	n	u	11µM	n	n
COC(=O)C1=C(C)NC(=O)CC1c1cccc(OC)c1OC (configuration not stated)	n	n	n	n	n	n
CCOc1ccc(S(=O)(=O)N(CC(=O)Nc2cccc(OC)c2)c2ccccc2)cc1	x	x	x	x	n	x
O=S(=O)(NCCSc1ccc(Cl)cc1)c1ccc(F)cc1	n	n	n	14µM	n	n
SMILES	IDH1 R132H inh	Abeta rescue	aSyn yeast inh	TDP43 rescue	LDHA block	FUS suppressor
Cc1cc(NC(=O)c2cc(-c3ccccc3C)nc3ccccc23)no1	n	n	n	n	n	x
COc1ccc(OCC(=O)Nc2ccc(S(=O)(=O)Nc3nc(C)cc(C)n3)cc2)cc1	n	n	n	n	n	n
Cc1cc(F)ccc1NS(=O)(=O)c1ccc(-c2cnc(C3CC3)o2)cc1	x	x	x	x	n	x
C=CCSC1=N/C(=C\C=C\c2ccccc2)C(=O)S1	x	x	x	x	n	x
CCn1cc(C(=O)OCC(=O)c2cc(C)n(-c3ccc(OC(F)F)cc3)c2C)c(=O)c2ccc(C)nc21	n	n	n	13µM	n	x
O=c1cc(-c2ccccc2)n(S(=O)(=O)c2ccccc2)o1	n	n	u	u	n	n
NNc1nc(-c2ccccc2)c2ccccc2n1	n	n	n	n	n	n
CN=C(NC)NCc1cccc(Br)c1	x	x	x	x	n	x
COc1cccc(/C=N/c2oc(-c3ccccc3)cc2C#N)c1O	n	n	n	13µM	n	n
CC(C)Oc1ccc2ccccc2c1/C=C(\C#N)c1nc2ccccc2[nH]1	x	x	x	x	-30	x
COc1ccc(CSc2ncnc3sccc23)cc1F	n	n	n	13µM	n	n
O=C(Cn1nc(Cl)nc1Cl)c1ccc2c(c1)OCCO2	n	n	n	11µM	n	u
N#Cc1ccc(N2CCC(C(=O)Nc3ccc(S(=O)(=O)N4CCCC4)cc3)CC2)nc1	x	x	x	x	n	x
O=c1c2ccccc2sn1-c1ccccc1F	n	n	n	n	-52	n
Cc1ccc(C)c(NC(=O)Cn2ccn(-c3cccc(Cl)c3)c(=O)c2=O)c1	x	x	x	x	n	x
COc1ccc(Cc2nnc(SCc3ccc([N+](=O)[O-])cc3)o2)cc1	n	n	n	17.8µM	n	n
N#CC(C#N)=c1[nH]c2ccccc2/c1=C\c1ccccc1	x	x	x	x	n	x
C=CCN=c1scc(-c2ccc3c(c2)NC(=O)CO3)n1/N=C(\C)c1ccccn1	n	n	n	13µM	n	n
OC(c1ccc(F)c(F)c1)c1nc(-c2ccc3c(c2)OCO3)cs1 (configuration not stated)	x	n	u	22.4µM	n	n
O=C(CCN1CCC(c2ccccc2)C1)c1ccc2ccccc2c1 (configuration not stated)	x	x	x	x	n	x
Cc1oc(-c2cccs2)nc1CC(=O)Nc1ccc(F)cc1Cl	x	x	x	x	n	x
Cc1ccc(NC(=O)CSc2nc(N)c3cc4c(nc3n2)CCCC4)cc1	n	n	n	n	n	x
Cc1cc(=O)oc2cc(NC(=O)N(C)Cc3ccccc3Br)ccc12	x	x	x	x	n	x
Cc1ccc(-c2cnc(-c3ccccc3C(=O)OCC(=O)NCCC#N)o2)cc1	x	x	x	x	n	x
O=C(CSc1ccc(-c2ccccn2)nn1)NCc1ccccc1	n	n	n	n	n	n
Cc1noc(C)c1-c1ccc(C(=O)NCc2cccs2)c2occc12	x	n	n	16µM	n	n
O=C(Cc1csc2ccccc12)NCc1ccc(F)cc1	x	n	x	13µM	n	n
COc1ccc2c(c1OC)C(=O)N1N=C(c3ccc(-c4ccccc4)cc3)CC21 (configuration not stated)	n	n	n	n	n	n
